According to ChEMBL document CHEMBL3988442, “University of Dundee, Small-Polar-MMV Screening Library” (2021):
Out of some 53,000 compounds screened, about 900 (1.7%) showed an effect of 50% or more. The sample as a whole holds a higher share of strong results than the screen did.

Test system: Mycobacterium tuberculosis
Test: Cornell - Phenotypic assay to identify agents that inhibit growth of Mycobacterium tuberculosis
Assay type: functional
Set-up: scale not given: direction of the effect not stated beside the values
Conditions: 10 mM as filed; unlikely as a test dose

Structure (SMILES)	Percent Effect
COc1cccc(C2CC(=O)Nc3nc(N4CCCCC4)sc32)c1OC (stereo unspecified)	70.71%
Cc1cc(-c2cnc(NCc3ccncc3)nc2C(C)C)on1	71.23%
Cl.O=C(CCN1CCCCC1)Nc1c2c(cc3c1CCC3)CCC2	-6.194%
O=C(Nc1c(F)cccc1F)N1CC(c2nc(C3CC3)no2)C1	10.47%
O=C(c1cc2cccc(F)c2[nH]1)N1C[C@@H](O)[C@H](N2CCCC2)C1	36.56%
O=C1CC(c2ccccc2)c2c(c(C(=O)O)cn2-c2ccccc2)N1 (stereo unspecified)	15.99%
CCn1cc(NC(=O)CN2CCC(Oc3ccc(F)cc3)CC2)c(C)n1.Cl	59.25%
c1ccc(-c2nc3c(c(NCCc4c[nH]cn4)n2)CCNC3)cc1	96.35%
CC(NC(=O)NCc1ccccc1)(C(=O)O)c1ccco1 (stereo unspecified)	-57.05%
Cc1oc(-c2ccsc2)nc1CC(=O)NCC(C)(C)CN(C)C	3.653%
COc1ccc(OCc2cc(C(=O)N3CCC(O)CC3)n[nH]2)c(Cl)c1	6.579%
CNC(=O)[C@H]1C[C@@H]2CN(C(=O)c3ccc(C)o3)C[C@@H]2N1S(C)(=O)=O	18.79%
CC(NC(=O)N1CCN(c2cccs2)CC1)c1ccncc1 (stereo unspecified)	62.51%
COc1cccc(NC(=O)Nc2ccc3c(c2)CC(=O)N3)c1	-2.338%
Cc1nn(C)c2nc(NCCCN3CCCC(CO)C3)sc12 (stereo unspecified)	5.889%
Cc1ccc([C@]2(O)CC[C@H]3CN(Cc4cccc(F)c4F)C[C@H]32)nc1.O=C(O)CC(O)(CC(=O)O)C(=O)O	-20.35%
CC(=O)c1cccc(NC(=O)Cn2cc(I)cn2)c1	18.59%
CCC(C)(C)n1nnnc1C(c1cccs1)N1CCc2ccccc2C1 (stereo unspecified)	77.94%

Structure (SMILES)	Percent Effect
CC(C)(C)c1cc(NC(=O)NCCc2nnc3n2CCC3)c(C#N)s1	18.93%
CCOc1cccc(COC(=O)c2ccc(F)cn2)n1	26.62%
CN(C)Cc1cccc(-c2cccnc2C(=O)NCc2ccco2)c1	0.1793%
Cc1ccc(C(=O)N2CCOC(c3ncc(CN(C)C)[nH]3)C2)cc1F (stereo unspecified)	14.93%
CC(C)NC(=O)N1CCCn2cnc(CO)c2C1.O=C(O)C(F)(F)F	25.62%
CO[C@@H]1CCN(c2nnc(C)s2)C[C@@H]1Cc1ccccc1.O=C(O)C(F)(F)F	33.57%
N[C@H]1CC[C@@H](n2cc(C(=O)NC3CCc4ccccc4C3)nn2)CC1 (stereo partly specified)	43.67%
CC(=O)N1CCC(c2n[nH]cc2-c2ccnc(N)c2)C1 (stereo unspecified)	-32.92%
CCOc1cccc(CNc2cccc(C(=O)OC)c2)c1O	2.238%
CC(C)c1nc(CNc2ccc(N3CCC(CO)CC3)cn2)cs1	20.33%
CCc1nc(CN(C)Cc2nnc(-c3cccs3)o2)cs1	57.32%
Cc1nn(C)c(N(C)C)c1CNCc1nnc2n1CCCCC2.Cl	67.58%
Cc1nnc(C(C)N2CCCN(Cc3ccc(F)cc3)CC2)o1 (stereo unspecified)	8.155%
c1ccc(-c2cc(CN3C[C@@H]4CC[C@H](C3)N(CC3CCC3)C4)on2)cc1	96.75%
COc1cc(C(=O)N(CCC#N)Cc2ccccn2)ccc1C	2.226%
Cn1ccnc1CN1CCCN(C(=O)c2cccc(CC#N)c2)CC1	-5.317%
O=C(Nc1nc2c(s1)CN(S(=O)(=O)C1CC1)CC2)c1c(F)cccc1F	0.32%
CCn1c(C2CCN(C(=O)c3cc(C4CC4)on3)CC2)nn(C)c1=O	4.422%
